CRE-bla Fsk = modulators of forskolin-stimulated CRE signaling in CHO cells; CHO CRE-bla reporter (cAMP response element driving beta-lactamase), forskolin EC10, beta-lactamase ratio; Potency, µM (highest dose often 38.2 µM), for inactives: at the highest dose activity change, negative = inhibition, actives largely listed as activators; actives 2.5% (n = 71,000); AID 662; active = well fitted activation curve with a large enough effect in the signal ratio, with a control signal flat, not every such curve was filed as active; inconclusive = small, poorly fitted or top-dose-only effect, or effect the other way, or a change in a side signal; the % refers to the signal ratio; note: % of control where 0% means no effect
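Modulation of forskolin-driven signalling is measured in CHO cells carrying a CRE-controlled beta-lactamase reporter. Cells are stimulated with EC10 NKH 477 in the presence of titrated compound for 3 h at 37 °C, then loaded with CCF4 for 2 h at room temperature.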
ERK AVP block = vasopressin-driven ERK pathway inhibition; actives 0.99% (n = 72,000); Potency, µM (doses to about 57.5 µM), inactives show at the highest dose activity, negative = inhibition, most hits filed as inhibitors; HEK293-V1b, vasopressin-stimulated pERK AlphaScreen; note: % is set by controls: 0 for no effect and ±100 for the full control effect; nearly all actives have a fitted effect of over 55% in size
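Overnight-seeded V1b-HEK293 cells in 1% FBS got compound, then vasopressin (25 nM final, 5 min, 37C), then lysis buffer. AlphaScreen detection of phospho-ERK; activity normalized to basal and full-stimulation controls.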
HEK293 cAMP ctrl = raises cAMP in parental HEK293 cells, TSHR agonist counter-screen | Potency, µM (highest dose often 57.1 µM), for the others: top-dose activation, hits mostly activators | actives 2.5% (n = 73,000) | parental HEK293 CNG cAMP sensor, membrane potential fluorescence; note: % of control where 0% means no effect; nearly all actives have a fitted effect of over 55% in size
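Parental HEK 293 cells stably expressing a cAMP-gated CNG channel were loaded with membrane potential dye containing 100 uM RO 20-1724 for 60 min. Compound added for 30 min; depolarization read as fluorescence intensity at 590 nm.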
Tau filament bind = binds recombinant human tau filaments | P10636 | recombinant tau filaments, thioflavin S fluorescence, 15 h; filaments grown with octadecylsulfate alongside compound | Potency, µM (series often up to 57.1 µM), inactives show top-dose activity change, negative = inhibition | actives 2% (n = 71,000) | AID 596;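 note: % is set by controls: 0 for no effect and ±100 for the full control effect; actives lower thioflavin S fluorescence by blocking filaments or displacing dye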
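Read-out: ThS fluorescence, 450 nm excitation/510 nm emission; lower signal marks blocked filament formation or displaced dye. Tau at 1 uM with 30 uM ODS, 10 uM ThS, 5 mM DTT, 100 mM NaCl, 10 mM HEPES pH 7.4; 15 h, 37 C.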
TSHR agonist = activates the human thyroid stimulating hormone receptor; actives 0.48% (n = 73,000); HEK293-CNG-TSHR cells (CNG channel as cAMP sensor), membrane potential dye, cAMP; Potency, µM (titrated, usually from 57.1 µM), inactives show at the highest dose activation, hits mostly activators; P16473; active = well fitted activation curve with a large enough effect in the main read-out, with a control signal flat, not every such curve was filed as active; inconclusive = small, poorly fitted or top-dose-only effect, or a change in a side signal; inactive = no such curve, though single readings can be large or run the other way; % of control where 0% means no effect;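 note: the control signal comes from parental cells without the receptor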
Target sequence (P16473 whole entry, looked up): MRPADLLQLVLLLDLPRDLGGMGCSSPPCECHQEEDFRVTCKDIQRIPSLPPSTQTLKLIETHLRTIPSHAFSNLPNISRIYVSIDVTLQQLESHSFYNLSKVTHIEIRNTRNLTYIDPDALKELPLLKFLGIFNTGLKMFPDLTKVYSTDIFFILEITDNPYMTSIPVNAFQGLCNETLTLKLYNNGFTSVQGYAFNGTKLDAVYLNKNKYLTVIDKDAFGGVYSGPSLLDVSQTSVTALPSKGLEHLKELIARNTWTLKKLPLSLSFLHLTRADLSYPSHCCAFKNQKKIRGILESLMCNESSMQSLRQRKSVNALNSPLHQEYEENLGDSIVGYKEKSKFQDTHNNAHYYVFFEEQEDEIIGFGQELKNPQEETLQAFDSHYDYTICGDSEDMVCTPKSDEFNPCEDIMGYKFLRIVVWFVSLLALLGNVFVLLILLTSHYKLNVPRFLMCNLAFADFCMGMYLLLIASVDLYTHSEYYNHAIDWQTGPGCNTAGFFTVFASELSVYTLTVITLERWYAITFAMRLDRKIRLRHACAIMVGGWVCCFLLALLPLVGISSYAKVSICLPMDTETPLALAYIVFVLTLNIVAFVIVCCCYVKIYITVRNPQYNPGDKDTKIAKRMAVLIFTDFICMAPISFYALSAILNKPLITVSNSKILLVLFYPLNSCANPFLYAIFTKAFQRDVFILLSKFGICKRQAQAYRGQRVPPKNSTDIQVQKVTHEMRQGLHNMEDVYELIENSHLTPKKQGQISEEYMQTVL
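HEK 293 cells stably expressing TSHR and a modified CNG channel, with CNG-only parental cells as counterscreen, were preloaded 60 min at room temperature with membrane potential dye containing 100 uM RO 20-1724. Compound exposure was 30 min, and depolarization was read as fluorescence at 590 nm.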
Active calls of the source: *; ? = inconclusive; . = not tested or not shown; [ ] = another dose, or the depositor's remark. Rows were chosen to be rich in hits. Some 7.4% of all compounds tested hit in one or more screens of this group. Unless noted, calls come from the whole dose curve; as a rule, active = well fitted curve in the direction sought with a large enough effect; inconclusive = small, poorly fitted or top-dose-only effect, or another doubt; inactive = no such curve, though single readings can be large; an effect the other way counts as inactive or inconclusive. Potency is the fitted concentration of half-maximal effect.

SMILES | CRE-bla Fsk | ERK AVP block | HEK293 cAMP ctrl | Tau filament bind | TSHR agonist
CCOc1ccc(-n2c(SCc3nc(-c4cccs4)no3)nnc2-c2ccncc2)cc1 | ? | -28.7% | 3.16µM* | 11.4% | ?
Cc1ccc(S(=O)(=O)N2CCN(C(=O)CN3CCc4ccccc4C3)CC2)cc1 | -28.7% | 5.3% | 10µM* | -1.1% | ?
CCN1C(=O)c2cccc3c(S(=O)(=O)Nc4nc(C)cs4)ccc1c23 | 15.8µM* | ? | 5.2% | -18.5% | 16.8%
CCn1c(Cc2ccccc2)nnc1SCC(=O)Nc1ccc(N2CCOCC2)c(Cl)c1 | -2.9% | 3.9% | 14.3% | 5.4% | 40.5%
CCCCC(C=O)CC (configuration not stated) | -2.7% | 8.6% | ? | -10.1% | ?
C=CCSc1nnc2nc3c(nn12)c1cc(C)ccc1n3CC=C | ? | ? | -28.1% | 6.31µM* | -40.8%
COC(=O)[C@@]1(Cc2ccc(OC)cc2)[C@H]2c3cc(C(=O)N(C)C)n(Cc4ccccc4)c3C[C@H]2CN1C(=O)c1ccccc1 | -2.1% | 11.1% | 12.6µM* | 15.6% | ?
C=CCn1c(=N)c(C(=O)OCC)cc2c(=O)n3cc(C)ccc3nc21 | 8.1% | -16.2% | 5.1% | 25.7% | 5.1%
CN(Cc1ccco1)c1ncnc2ccc(-c3ccoc3)cc12 | ? | -27.0% | 15.8µM* | 14.9% | ?
CCOc1ccccc1N1CCN(S(=O)(=O)c2cccs2)CC1 | 9.2% | 3.3% | 10µM* | -0.8% | ?
COc1cc(NC(=O)c2ccco2)c(OC)cc1NC(=O)CSc1nnc(-c2cccs2)n1C | ? | 1.7% | 6.6% | 134.0% | -4.5%
Cc1ccc(C)c(Cn2c(CO)nc3ccccc32)c1 | 0.6% | -7.1% | 25.1µM* | -1.5% | ?
Cc1c(/N=C/c2ccco2)n(Cc2ccccc2)c2ccccc12 | ? | 12.6µM* | ? | 1.58µM* | ?
O=C(Nc1cn(-c2ccccc2)nc1-c1cccs1)c1ccco1 | 3.4% | -21.0% | 31.6µM* | 13.3% | ?
CN(C)S(=O)(=O)c1ccc(S(=O)(=O)N(Cc2ccco2)Cc2ccccc2Cl)cc1 | 17.5% | 3.4% | 12.6µM* | 74.8% | ?
CC(C)c1ccc(O)c(O)c(=O)c1 (tested in a mixture with another compound) | ? | 14.2%[11.5 µM] | -1.4%[11.4 µM] | -8.7%[11.4 µM] | -2.1%[11.4 µM]
Cc1cc(NC(=O)c2ccccc2NS(=O)(=O)c2c(C)c(C)cc(C)c2C)no1 | ? | 10.4% | 31.6µM* | 187.5% | ?
COCCn1c(SCC(=O)Nc2cccc(C(=O)OC)c2)nc2ccccc2c1=O | 13.4% | -24.2% | ? | 124.7% | ?
CC=C(Cl)Cl | -9.3% | 6.1% | ? | 6.9% | ?
O=C(NC1CCCCC1)NC1CCN(S(=O)(=O)Cc2ccccc2)CC1 | 0.6% | 25.7% | 9.1% | -18.6% | -18.0%
C[C@@H]1CC2(OC[C@]3(C)O[C@H]23)O[C@H]2C[C@@]3(C)[C@@H]4CC[C@H]5C(C)(C)C(O[C@@H]6OC[C@@H](O)[C@H](O)[C@H]6O)CC[C@@]56C[C@@]46CC[C@]3(C)[C@@H]12 (some centres not stated) | -21.0% | 18.8% | -10.7% | 7.9% | 3.6%
COCCn1c(=O)c(CCc2ccccc2)nc2cnc(Oc3ccccc3)nc21 | ? | 7.7% | 25.1µM* | -10.6% | ?
CC(C)Sc1nc(-c2cccs2)nc2c1c(=O)n(C)c(=O)n2C | 3.16µM* | . | 1.5% | -8.5% | -4.3%
COc1ccccc1N(CC(=O)NC(C)(C)C)C(=O)Cn1nnc(-c2ccc(C)o2)n1 | -4.2% | 6.8% | 7.9% | 5.9% | 3.0%
Cc1cc(-c2ccc(Cl)cc2)n2nc(N)nc2n1 | 12.6µM* | ? | -2.8% | 3.3% | -0.9%
CCN(CC)CCCCn1c(-c2ccccc2)nc2c(N(CCOC)CCOC)nc(C)nc21 | 15.0% | -22.2% | ? | 9.4% | ?
O=C(O)c1ccc(OCc2ccccc2)c(Cl)c1 | 2.8%[7.6 µM] | -4.7%[11.5 µM] | 20.8%[11.4 µM] | 0.4%[11.4 µM] | 4.0%[11.4 µM]
CCN1C(=O)[C@H]2[C@H]3[C@H](O)[C@H](O)C/C(=N/OC[C@@H](C)[C@H](OCc4ccccc4)C(C)C)[C@@H]3CC[C@@H]2C1=O | . | -9.8%[11.5 µM] | -5.2%[11.4 µM] | . | 4.4%[11.4 µM]
COCCn1c(=O)c(-c2cccc(Cl)c2)nc2cncnc21 | ? | -14.9% | 13.2% | 22.4% | -2.4%
